Measurements: the supplement of paper PMC11732987, “Enantioselective OTUD7B fragment discovery through chemoproteomics screening and high-throughput optimisation” (Communications Chemistry, 2025)

Columns and labels:
Assay in all cases: log2 ratio of Biotin-Ahx-Ub-VS probe labelling (compound/DMSO); higher = less target engagement, active = hit call of the paper (q ≤ 0.05, log2 ratio ≤ -1)
Conditions in all cases: treatment time: 3 h
[1] = compound: CCC1N(CCc2sccc12)C(=O)CCl
Outline: (§1)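 For activity-based profiling, 495 µg portions of HEK293T lysate in Tris/CHAPS/IGEPAL buffer with protease inhibitors were treated in triplicate with compound at 50 or 200 µM or with DMSO for 3 h. A 1 h incubation with Biotin-Ahx-Ub-VS (0.5 µM final) followed, then NeutrAvidin enrichment, LysC and trypsin digestion and diaPASEF LC-MS/MS. The compound/DMSO base-two log ratios were averaged from median-normalised label-free quantities using an unpaired t-test. Proteins needed at least 2 unique peptides to be included.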

[2] = compound: CN1c2ccccc2C(CS1(=O)=O)NC(=O)CCl
Outline: as §1

[3] = compound: Cl.ClCC(=O)N1CCc2ncncc2C1
Outline: as §1

[4] = compound: Cl.Cn1ncc2C(CCCc12)NC(=O)CCl
Outline: as §1

[5] = compound: ClCC(=O)NC1CCOc2ccccc12
Outline: as §1

[6] = compound: ClCC(=O)NC1CCCc2ccccc12
Outline: (§2)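 Values are average ratios of compound to vehicle from an unpaired t-test, limited to proteins with at least two unique peptides. HEK293T lysate (495 µg per sample, in Tris/CHAPS/IGEPAL buffer with protease inhibitors) was exposed in triplicate to a concentration series of compound or to vehicle for 3 h, then to Biotin-Ahx-Ub-VS at 0.5 µM final for 1 h. Labelled deubiquitinases were enriched on NeutrAvidin, digested with LysC and trypsin, and analysed by diaPASEF LC-MS/MS. Ratios are given on a log2 scale from Spectronaut label-free protein quantities normalised to the global median.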

[7] = compound: ClCC(=O)N[C@@H]1CCCc2ccccc12
Outline: as §2

[8] = compound: ClCC(=O)N[C@H]1CCCc2ccccc12
Outline: as §2

[9] = compound: CCC1N(CCc2cc(OC)c(Cl)cc12)C(=O)CCl
Outline: as §1

[10] = compound: CCCC1N(CCc2cc(OC)c(OC)cc12)C(=O)CCl
Outline: as §1

Measured: log2 ratio of Biotin-Ahx-Ub-VS probe labelling

USP28 (UniProt Q96RU2)
Chain of UniProt Q96RU2 (Q96RU2 whole entry): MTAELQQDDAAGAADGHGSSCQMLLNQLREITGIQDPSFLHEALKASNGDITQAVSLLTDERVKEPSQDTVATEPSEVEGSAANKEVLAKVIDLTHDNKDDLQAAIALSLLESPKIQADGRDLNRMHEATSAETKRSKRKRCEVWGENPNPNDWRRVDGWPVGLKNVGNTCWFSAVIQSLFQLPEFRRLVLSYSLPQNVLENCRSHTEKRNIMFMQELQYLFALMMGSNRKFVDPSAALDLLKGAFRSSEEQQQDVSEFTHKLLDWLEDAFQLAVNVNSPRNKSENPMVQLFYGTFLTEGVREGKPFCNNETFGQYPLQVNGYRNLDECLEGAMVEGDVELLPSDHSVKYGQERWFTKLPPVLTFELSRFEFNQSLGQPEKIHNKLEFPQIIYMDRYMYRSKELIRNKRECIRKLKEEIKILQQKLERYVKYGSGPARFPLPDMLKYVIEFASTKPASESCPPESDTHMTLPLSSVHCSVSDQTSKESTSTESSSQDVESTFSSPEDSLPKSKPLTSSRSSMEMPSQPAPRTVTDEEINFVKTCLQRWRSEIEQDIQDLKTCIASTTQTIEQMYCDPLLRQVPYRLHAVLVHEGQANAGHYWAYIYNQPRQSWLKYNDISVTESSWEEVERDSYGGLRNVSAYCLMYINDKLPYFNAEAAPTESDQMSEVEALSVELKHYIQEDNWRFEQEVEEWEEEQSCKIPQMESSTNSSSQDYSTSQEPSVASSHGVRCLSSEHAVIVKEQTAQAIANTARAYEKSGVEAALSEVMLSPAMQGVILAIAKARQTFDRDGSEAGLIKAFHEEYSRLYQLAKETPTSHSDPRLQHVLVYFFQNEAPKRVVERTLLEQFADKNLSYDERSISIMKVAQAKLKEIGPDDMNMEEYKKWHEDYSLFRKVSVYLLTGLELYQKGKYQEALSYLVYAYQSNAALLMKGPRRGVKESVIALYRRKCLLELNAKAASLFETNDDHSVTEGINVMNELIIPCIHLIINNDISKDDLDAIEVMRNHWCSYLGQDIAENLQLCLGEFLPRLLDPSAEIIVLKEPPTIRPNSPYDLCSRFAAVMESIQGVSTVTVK
inactive: [1]; compound concentration: 50uM -0.105 | [1]; compound concentration: 200uM -0.495 | [2]; compound concentration: 50uM -0.127 | [2]; compound concentration: 200uM -0.556 | [3]; compound concentration: 50uM -0.0823 | [3]; compound concentration: 200uM -0.643 | [4]; compound concentration: 50uM 0.00687 | [4]; compound concentration: 200uM -0.349 | [5]; compound concentration: 50uM 0.0277 | [5]; compound concentration: 200uM -0.467 | [6]; compound concentration: 0.78uM -0.115 | [6]; compound concentration: 1.56uM 0.0493 | [6]; compound concentration: 3.13uM -0.068 | [6]; compound concentration: 6.25uM -0.0775 | [6]; compound concentration: 12.5uM -0.136 | [6]; compound concentration: 25uM -0.188 | [6]; compound concentration: 50uM -0.185 | [6]; compound concentration: 100uM -0.427 | [6]; compound concentration: 200uM -0.751 | [7]; compound concentration: 0.78uM -0.289 | [7]; compound concentration: 1.56uM -0.168 | [7]; compound concentration: 3.13uM -0.114 | [7]; compound concentration: 6.25uM -0.181 | [7]; compound concentration: 12.5uM -0.122 | [7]; compound concentration: 25uM -0.154 | [7]; compound concentration: 50uM -0.239 | [7]; compound concentration: 100uM -0.221 | [7]; compound concentration: 200uM -0.426 | [8]; compound concentration: 0.78uM -0.0897 | [8]; compound concentration: 1.56uM -0.144 | [8]; compound concentration: 3.13uM -0.065 | [8]; compound concentration: 6.25uM 0.0299 | [8]; compound concentration: 12.5uM -0.143 | [8]; compound concentration: 25uM -0.24 | [8]; compound concentration: 50uM -0.318 | [8]; compound concentration: 100uM -0.618 | [8]; compound concentration: 200uM -0.996 | [9]; compound concentration: 50uM -0.146 | [9]; compound concentration: 200uM -0.945 | [10]; compound concentration: 50uM -0.218 | [10]; compound concentration: 200uM -0.719

USP7 (UniProt Q93009)
Chain of UniProt Q93009 (Q93009 whole entry, looked up): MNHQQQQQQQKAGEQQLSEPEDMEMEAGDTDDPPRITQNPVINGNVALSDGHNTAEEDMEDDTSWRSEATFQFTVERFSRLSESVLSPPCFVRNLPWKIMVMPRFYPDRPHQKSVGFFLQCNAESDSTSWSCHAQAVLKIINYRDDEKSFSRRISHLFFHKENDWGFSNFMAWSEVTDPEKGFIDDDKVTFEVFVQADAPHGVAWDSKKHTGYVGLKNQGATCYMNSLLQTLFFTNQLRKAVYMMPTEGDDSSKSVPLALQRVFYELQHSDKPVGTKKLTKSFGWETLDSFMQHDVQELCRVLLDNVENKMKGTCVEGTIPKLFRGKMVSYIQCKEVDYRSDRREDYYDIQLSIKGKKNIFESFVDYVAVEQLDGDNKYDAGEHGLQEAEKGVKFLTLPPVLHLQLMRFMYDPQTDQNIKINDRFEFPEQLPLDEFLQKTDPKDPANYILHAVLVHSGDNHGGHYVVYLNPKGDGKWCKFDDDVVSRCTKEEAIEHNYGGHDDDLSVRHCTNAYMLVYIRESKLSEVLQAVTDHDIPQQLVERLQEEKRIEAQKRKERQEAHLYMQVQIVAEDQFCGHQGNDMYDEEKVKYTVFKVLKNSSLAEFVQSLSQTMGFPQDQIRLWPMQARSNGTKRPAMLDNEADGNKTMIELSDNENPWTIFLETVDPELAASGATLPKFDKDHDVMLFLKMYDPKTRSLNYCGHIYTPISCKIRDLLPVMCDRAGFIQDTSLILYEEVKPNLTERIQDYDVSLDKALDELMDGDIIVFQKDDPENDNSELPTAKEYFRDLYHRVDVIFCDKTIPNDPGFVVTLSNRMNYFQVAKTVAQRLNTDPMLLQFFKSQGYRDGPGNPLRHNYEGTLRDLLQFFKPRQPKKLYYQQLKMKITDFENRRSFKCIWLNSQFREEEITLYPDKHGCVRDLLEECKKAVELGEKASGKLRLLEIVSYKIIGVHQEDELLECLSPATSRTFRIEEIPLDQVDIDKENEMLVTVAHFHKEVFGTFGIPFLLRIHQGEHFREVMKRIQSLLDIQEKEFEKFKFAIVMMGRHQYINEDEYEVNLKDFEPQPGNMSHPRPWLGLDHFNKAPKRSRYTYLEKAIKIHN
active: [1]; compound concentration: 200uM -1.24 | [9]; compound concentration: 200uM -1.17 | [10]; compound concentration: 200uM -1.18
inactive: [1]; compound concentration: 50uM -0.421 | [2]; compound concentration: 50uM -0.133 | [2]; compound concentration: 200uM -0.121 | [3]; compound concentration: 50uM -0.0285 | [3]; compound concentration: 200uM -0.558 | [4]; compound concentration: 50uM 0.09 | [4]; compound concentration: 200uM -0.0475 | [5]; compound concentration: 50uM -0.0159 | [5]; compound concentration: 200uM -0.18 | [6]; compound concentration: 0.78uM -0.0291 | [6]; compound concentration: 1.56uM 0.0294 | [6]; compound concentration: 3.13uM -0.0887 | [6]; compound concentration: 6.25uM -0.0846 | [6]; compound concentration: 12.5uM -0.0893 | [6]; compound concentration: 25uM -0.157 | [6]; compound concentration: 50uM -0.0846 | [6]; compound concentration: 100uM -0.00996 | [6]; compound concentration: 200uM -0.173 | [7]; compound concentration: 0.78uM -0.245 | [7]; compound concentration: 1.56uM -0.104 | [7]; compound concentration: 3.13uM -0.126 | [7]; compound concentration: 6.25uM -0.0886 | [7]; compound concentration: 12.5uM -0.122 | [7]; compound concentration: 25uM -0.125 | [7]; compound concentration: 50uM -0.161 | [7]; compound concentration: 100uM -0.145 | [7]; compound concentration: 200uM -0.261 | [8]; compound concentration: 0.78uM -0.0919 | [8]; compound concentration: 1.56uM -0.155 | [8]; compound concentration: 3.13uM -0.109 | [8]; compound concentration: 6.25uM 0.00463 | [8]; compound concentration: 12.5uM -0.0828 | [8]; compound concentration: 25uM -0.0804 | [8]; compound concentration: 50uM -0.017 | [8]; compound concentration: 100uM -0.124 | [8]; compound concentration: 200uM -0.255 | [9]; compound concentration: 50uM -0.321 | [10]; compound concentration: 50uM -0.397
